In the library only some 5.4% were active in any assay of this set; here they are far more common.
p53 reactivator = qHTS assay for re-activators of p53 using a Luc reporter; 0.063% of 320,000 active; Potency, µM (titrated, usually from 92.2 µM), hits mostly activators; H1299 p53-A138V BP100-luciferase reporter, luminescence, 24 h; AID 504706, 2011; note: nearly all actives have a fitted effect of over 45% in size
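p53-null H1299 cells stably carrying temperature-sensitive p53-A138V and a BP100-luciferase reporter were pinned with compounds (4-point, 1:5 series) and held 24 hrs at 37 deg C. Luminescence was read 10 min after detection reagent.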
RORg inh = qHTS for inhibitors of ROR gamma transcriptional activity; Nuclear receptor ROR-gamma (Mus musculus), P51450; Drosophila S2 Gal4-RORgamma UAS-luciferase reporter, 20 h; Potency, µM (series often up to 53.6 µM), usual class: inhibitors; 5.4% of 310,000 active; note: nearly all actives have a fitted effect of over 60% in size
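Compounds are pin-transferred onto Drosophila Schneider cells expressing a copper-inducible Gal4–ROR gamma transactivation domain fusion. After 1 hr, copper sulfate is added to 700 uM final; luciferase is read 20 hr later.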
Gal4-VP16 FLuc = VP16 counterscreen qHTS for inhibitors of ROR gamma transcriptional activity | 3.5% of 310,000 active | Potency, µM (highest dose often 53.6 µM), hits mostly inhibitors | Drosophila S2 Gal4-VP16 UAS-luciferase, luminescence, 20 h | AID 2546, 2010;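 note: Gal4-VP16 expression switched on by copper sulfate through the metallothionein promoter; nearly all actives have a fitted effect of over 50% in size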
Six1-Eya2 blk = qHTS Assay for Inhibitors of the Six1/Eya2 Interaction; Homeobox protein SIX1 (Homo sapiens) + Protein phosphatase EYA2 (Homo sapiens), …; AlphaScreen GST-Six1/His-Eya2 binding, biochemical; stronger effect = lower value; activity change, % (concentration not given with the values); 0.56% of 360,000 active; in the data active = activity change below about -65%; inconclusive = mostly about -30% to -63%
Target sequence (O00167 whole entry, looked up): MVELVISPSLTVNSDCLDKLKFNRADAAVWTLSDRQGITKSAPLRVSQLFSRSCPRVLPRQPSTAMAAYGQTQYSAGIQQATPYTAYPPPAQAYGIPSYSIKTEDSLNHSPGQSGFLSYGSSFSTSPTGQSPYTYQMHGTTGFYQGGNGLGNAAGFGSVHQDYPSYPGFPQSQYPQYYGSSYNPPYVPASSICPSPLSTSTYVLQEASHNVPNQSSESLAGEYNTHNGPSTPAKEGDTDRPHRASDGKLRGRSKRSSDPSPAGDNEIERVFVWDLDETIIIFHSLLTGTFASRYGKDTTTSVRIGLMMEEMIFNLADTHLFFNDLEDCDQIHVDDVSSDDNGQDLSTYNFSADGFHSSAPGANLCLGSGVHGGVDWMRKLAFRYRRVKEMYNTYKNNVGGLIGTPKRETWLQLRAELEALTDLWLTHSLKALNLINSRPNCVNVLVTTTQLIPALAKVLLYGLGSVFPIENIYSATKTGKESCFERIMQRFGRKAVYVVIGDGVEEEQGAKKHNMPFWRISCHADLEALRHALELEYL
Target sequence (Q15475 whole entry, looked up): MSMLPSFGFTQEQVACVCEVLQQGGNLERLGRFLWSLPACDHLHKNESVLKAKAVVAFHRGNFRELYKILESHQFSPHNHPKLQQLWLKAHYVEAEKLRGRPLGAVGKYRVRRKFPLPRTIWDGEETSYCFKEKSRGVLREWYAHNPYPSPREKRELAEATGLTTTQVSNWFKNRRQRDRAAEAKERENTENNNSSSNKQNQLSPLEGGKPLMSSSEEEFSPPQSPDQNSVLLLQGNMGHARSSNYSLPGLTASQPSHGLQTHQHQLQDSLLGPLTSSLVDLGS
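Compounds are tested against tagged Six1 and Eya2 proteins bridged by glutathione donor and nickel acceptor beads; after a one-hour incubation at 37 °C without light, AlphaScreen emission is recorded.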
CtBP-E1A blk = qHTS Assay for Inhibitors of the CtBP/E1A Interaction. CtBP / adenovirus E1A interaction (AlphaScreen). AlphaScreen GST-E1A/His-CtBP binding, 1536-well; stronger effect = lower value. activity change, % (concentration not given with the values). 0.49% of 340,000 active. AID 651724, 2012; in the data active = activity change below about -65%; inconclusive = mostly about -30% to -63%
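GST-E1A and His-tagged CtBP (125 nM each as 5X stock) were preincubated with pin-transferred compound for 2 h at 37 °C in the dark, then glutathione donor and nickel acceptor beads were added for 1 h before AlphaScreen reading.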
Of the large screens only hits and unclear results are named; the others gave an inactive call. Unless noted, calls come from the whole dose curve; as a rule, active = well fitted curve in the direction sought with a large enough effect; inconclusive = small, poorly fitted or top-dose-only effect, or another doubt; inactive = no such curve, though single readings can be large; an effect the other way counts as inactive or inconclusive.

Cc1nnc(N/N=C/c2ccc(Br)cc2)n1N	RORg inh inconclusive, Gal4-VP16 FLuc inconclusive, CtBP-E1A blk inconclusive
O=[N+]([O-])c1ccc(O)c(-c2cc(C(F)(F)F)nc(-c3ccccc3)n2)c1	RORg inh 1.1µM, Gal4-VP16 FLuc 2.8µM (no result: CtBP-E1A blk)
CC1CN(c2ccc([N+](=O)[O-])c(NCCOc3ccc(Cl)cc3)c2)CC(C)N1 (configuration not stated)	RORg inh inconclusive, Gal4-VP16 FLuc 17.8µM (no result: CtBP-E1A blk)
O=C(CNC(=S)N(Cc1ccc(F)cc1)C1CCCCC1)NCC1CCCO1 (configuration not stated)	none
CCOC(=O)c1cnc(-n2[nH]c(C)c(Cc3ccccc3)c2=O)[nH]c1=O	Six1-Eya2 blk -82.1, CtBP-E1A blk -92.2
CN(C)c1ccc(-c2nc3ccccc3n2C)cc1	RORg inh 4µM, Gal4-VP16 FLuc inconclusive
COCCCN1C(=O)C(CC(=O)NCCN2CCOCC2)CC(C(=O)N2CCCCCC2)=C1C (configuration not stated)	none (no result: p53 reactivator, RORg inh, Gal4-VP16 FLuc)
CCOC(=O)C1=C(NC(=S)NC(=O)c2ccccc2)c2ccccc2CC1(C)CC (configuration not stated)	RORg inh 6.3µM, Gal4-VP16 FLuc 7.1µM
O=C(Cc1ccccc1)N/N=C/c1cc(Br)cs1	none
CC(C)(C)c1csc(NC(=O)CCc2ccccc2)n1	p53 reactivator 32µM
COc1cc(NC(=O)c2ccccc2F)ccc1NC(=O)c1cc2ccccc2o1	RORg inh inconclusive, Gal4-VP16 FLuc 13µM
CCC(=O)Oc1ccc(C/C(=N\O)c2ccc(O)cc2O)o1	p53 reactivator inconclusive, RORg inh 2.2µM, Gal4-VP16 FLuc inconclusive
Cc1ccc2[nH]c3c(N4CCCCCC4)ncnc3c2c1	none (no result: Gal4-VP16 FLuc, Six1-Eya2 blk, CtBP-E1A blk)
CN(C)CCCNS(=O)(=O)c1ccc(N2CCN(Cc3ccc4c(c3)OCO4)CC2)c([N+](=O)[O-])c1	RORg inh inconclusive
CCOC(=O)c1cnc(-n2[nH]c(C)cc2=O)[nH]c1=O	Six1-Eya2 blk -76.9, CtBP-E1A blk -92.1
O=C(Cn1nnc(-c2cccs2)n1)NNC(=O)c1ccccc1Cl	none
COc1cccc(/C=N/NC(=O)C(=O)N2CCCCCC2)c1O	RORg inh 7.9µM, Gal4-VP16 FLuc 10µM, Six1-Eya2 blk -82, CtBP-E1A blk -89
COc1ccccc1C(=O)NCCC(=O)NCC(c1ccccc1)N(C)C (configuration not stated)	RORg inh 11µM
CC(=O)Nc1ccc2c(c1)CCCC2	RORg inh inconclusive
Cn1nnnc1Sc1ncnc2scc(-c3ccc([N+](=O)[O-])cc3)c12	none (no result: RORg inh, Gal4-VP16 FLuc, Six1-Eya2 blk, CtBP-E1A blk)
CCN(CC(=O)NC(C)(C)C)C(=O)COc1c(Cl)cc(Cl)c2ccc(C)nc12	RORg inh 1.3µM, Gal4-VP16 FLuc 3.2µM (no result: CtBP-E1A blk)
COc1ccc(CNC(=O)CSc2nc3[nH]ncc3c(=O)n2-c2ccccc2Br)cc1	none (no result: Six1-Eya2 blk, CtBP-E1A blk)
CC(C)OC(=O)C1=C(N)N2C(=O)CSC2=C(C(=O)OC(C)C)C1	RORg inh 10µM
Cc1nc(SCc2nc3c(O)cccc3[nH]2)c2oc3ccccc3c2n1	none (no result: RORg inh, Gal4-VP16 FLuc, Six1-Eya2 blk, CtBP-E1A blk)
Cc1cc(C(F)(F)F)nc(SCC(=O)Nc2c(C)n(C)n(-c3ccccc3)c2=O)n1	none
C[C@H](CO)N1C[C@H](C)[C@@H](CN(C)C(=O)NC2CCCCC2)Oc2ccc(NC(=O)C3CCCCC3)cc2C1=O	none (no result: RORg inh, Gal4-VP16 FLuc)
FC(F)Oc1ccc(-c2csc(NNC3=NCCCCC3)n2)cc1	RORg inh inconclusive (no result: CtBP-E1A blk)
Cc1ccc(-c2cc(-c3ccccc3)c(C#N)c(N)n2)o1	RORg inh 20µM, Gal4-VP16 FLuc inconclusive
Cc1ccc(/C=N/NC(=S)NC2CCS(=O)(=O)C2)cc1 (configuration not stated)	RORg inh 7.94µM, Gal4-VP16 FLuc 5.01µM
Cc1ccc2c(Cl)cc(Cl)c(OCC(=O)NC3CCS(=O)(=O)C3)c2n1 (configuration not stated)	RORg inh 8.9µM, Gal4-VP16 FLuc 11µM
CCN(CC)c1ccc(/C=N/n2c(C)nc3ccccc3c2=O)cc1	none (no result: CtBP-E1A blk)
Cn1c(=Nc2ccccc2)sc2ccccc21	none
COc1cc(C(=O)Nn2c(C)nc3ccccc3c2=O)cc(OC)c1OC	none
CCOC(=O)CN1C(=O)N[C@@H](CCc2ccccc2)[C@H](C(=O)OC)[C@H]1C	none (no result: p53 reactivator, RORg inh, Gal4-VP16 FLuc)
O=S(=O)(O)c1cc(O)c2c(O)c(N=Nc3cc(Cl)ccc3O)c(S(=O)(=O)O)cc2c1	RORg inh inconclusive, Gal4-VP16 FLuc inconclusive, Six1-Eya2 blk -75, CtBP-E1A blk -95
CCCCCC(=O)N1C[C@H](O)[C@@H](n2cc(COC(=O)c3ccccc3)nn2)C[C@@H]1c1ccc(Cl)cc1	none (no result: p53 reactivator, RORg inh, Gal4-VP16 FLuc)
CC(=O)NC(c1ccc(Cl)cc1Cl)c1ccc2cccnc2c1O (configuration not stated)	RORg inh 2µM, Gal4-VP16 FLuc 1.8µM, Six1-Eya2 blk -90, CtBP-E1A blk -88
COc1ccc(C(=O)COC(=O)c2ccc(OC)c(OC)c2)cc1OC	none
Cc1cccc(NC(=S)NC(=O)c2oc3ccccc3c2C)n1	p53 reactivator inconclusive, RORg inh 8.9µM
Cc1cc(CNC[C@H]2O[C@@H](n3ccc(=O)[nH]c3=O)[C@H](O)[C@@H]2O)no1	none (no result: p53 reactivator, RORg inh, Gal4-VP16 FLuc)
O=C(Nc1nc2ccccc2[nH]1)c1cccc(Cl)c1	p53 reactivator inconclusive, RORg inh 4µM, Gal4-VP16 FLuc 4.5µM (no result: CtBP-E1A blk)
Cc1c(CCC(=O)O)c(=O)oc2cc(OCc3cccc(F)c3)ccc12	none
CCCn1c(SCC(=O)N(CC)c2c(N)n(Cc3ccccc3)c(=O)[nH]c2=O)nnc1-c1ccncc1	none (no result: p53 reactivator, RORg inh, Gal4-VP16 FLuc)
CN(C)CCNC(=O)c1cc2c(s1)-c1ccc(Cl)cc1SC2	RORg inh 10µM, Gal4-VP16 FLuc inconclusive (no result: CtBP-E1A blk)
CCCNC(=S)NC1CCCC1	RORg inh 11µM, Gal4-VP16 FLuc inconclusive
c1ccc(N/N=C(\Cc2nc3ccccc3[nH]2)c2ccccc2)cc1	p53 reactivator inconclusive, Gal4-VP16 FLuc inconclusive
Cc1cc2nc(CCN(C(=S)NCC3CCCO3)C3CCCC3)[nH]c2cc1C (configuration not stated)	RORg inh 13µM, Gal4-VP16 FLuc inconclusive
O=C(COC(=O)c1cccc(Cl)c1)NCc1ccccc1	none (no result: RORg inh, Gal4-VP16 FLuc)
O=C(N/N=C\C=C\c1ccc2c(c1)OCO2)c1ccc(F)cc1	RORg inh 2.2µM, Gal4-VP16 FLuc 5.6µM
N=C1SC(c2ccccc2)C(=O)N1c1ncc(Cc2ccccc2Cl)s1 (configuration not stated)	RORg inh 1.4µM, Gal4-VP16 FLuc 1.3µM
CC(C)(C)c1cc(NC(=O)CSc2nncs2)n(-c2ccccc2)n1	none
CC(=O)Nc1ccc(S(=O)(=O)N2CCN(C(=O)c3cccnc3)CC2)cc1	none
S=c1[nH]nc(C2CCCCC2)n1/N=C/c1ccc(Br)s1	RORg inh 1.12µM, Gal4-VP16 FLuc 3.98µM
CC(CCc1ccccc1)NC(=S)NC1CCCCC1 (configuration not stated)	RORg inh 2.5µM, Gal4-VP16 FLuc 16µM
COc1ccccc1C(=O)NCCC(=O)NCc1ccccn1	none (no result: RORg inh, Gal4-VP16 FLuc)

Compound activity: PubChem, National Center for Advancing Translational Sciences (NCATS)
